Data taken from the supplement of paper PMC10849652.
About 8,800 targets were measured; listed, in parts, are those with a hit and a random draw of the rest. About 0.5% of all pairs of compound and target were hits. Unmarked numbers belong to inactive results.

What was measured:
Test in all cases: log2 fold change, soluble protein after heating vs DMSO (PISA); higher = thermal stabilisation; K562 lysate, 10 uM; active = over 0.2 and 3.5 SD of the protein, either way, in both replicates (recomputed)
vemurafenib = compound: CCCS(=O)(=O)Nc1ccc(F)c(C(=O)c2c[nH]c3ncc(-c4ccc(Cl)cc4)cc23)c1F [vemurafenib]
Summary of the method: (§1)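 Pellets of K562 cells were dounce-homogenised in PBS pH 7.4 with 1 mM MgCl2, and the crude extract was held at 1 mg/mL protein for a 30 min treatment with 10 μM compound. Aliquots were heated for 3 min over 48°C-58°C and pooled before NP-40 was added to 0.5% at 4°C. The supernatant from 21,000xg for 90 min was quantified by TMTpro 16plex LC-MS/MS with channel sums equalised. Values are reported from duplicates as log-two fold change in thermal stability relative to solvent controls.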

[1] = compound: CCCS(=O)(=O)Nc1ccc(F)c(C(=O)c2c[nH]c3ncc(Cl)cc23)c1F
Summary of the method: as §1

barasertib = compound: CCN(CCCOc1ccc2c(Nc3cc(CC(=O)Nc4cccc(F)c4)[nH]n3)ncnc2c1)CCOP(=O)(O)O [barasertib]
Summary of the method: as §1

[2] = compound: CC[C@@H]1C(=O)N(C)c2cnc(Nc3ccc(C(=O)NC4CCN(C)CC4)cc3OC)nc2N1C1CCCC1
Summary of the method: as §1

volasertib = compound: CC[C@@H]1C(=O)N(C)c2cnc(Nc3ccc(C(=O)N[C@H]4CC[C@H](N5CCN(CC6CC6)CC5)CC4)cc3OC)nc2N1C(C)C [volasertib]
Summary of the method: as §1

[3] = compound: CCn1c(C(=O)N(C2CC2)C2CC2)cc2c3c(ncn3C)c(Nc3cc(C)n(C)n3)nc21
Summary of the method: as §1

[4] = compound: CCn1cc(-c2ccnc3[nH]c(-c4cccc(CN(C)C)c4)cc23)c(-c2ccc(NC(=O)N(C)C)cc2)n1
Summary of the method: as §1

[5] = compound: CN1CCC(CNc2ccc3ncc(-c4cccc(OC(F)(F)F)c4)n3n2)CC1
Summary of the method: as §1

saracatinib = compound: CN1CCN(CCOc2cc(OC3CCOCC3)c3c(Nc4c(Cl)ccc5c4OCO5)ncnc3c2)CC1 [saracatinib]
Summary of the method: as §1

sotrastaurin = compound: CN1CCN(c2nc(C3=C(c4c[nH]c5ccccc45)C(=O)NC3=O)c3ccccc3n2)CC1 [sotrastaurin]
Summary of the method: as §1

UniProt Q9H582, sequence (Q9H582 whole entry, looked up): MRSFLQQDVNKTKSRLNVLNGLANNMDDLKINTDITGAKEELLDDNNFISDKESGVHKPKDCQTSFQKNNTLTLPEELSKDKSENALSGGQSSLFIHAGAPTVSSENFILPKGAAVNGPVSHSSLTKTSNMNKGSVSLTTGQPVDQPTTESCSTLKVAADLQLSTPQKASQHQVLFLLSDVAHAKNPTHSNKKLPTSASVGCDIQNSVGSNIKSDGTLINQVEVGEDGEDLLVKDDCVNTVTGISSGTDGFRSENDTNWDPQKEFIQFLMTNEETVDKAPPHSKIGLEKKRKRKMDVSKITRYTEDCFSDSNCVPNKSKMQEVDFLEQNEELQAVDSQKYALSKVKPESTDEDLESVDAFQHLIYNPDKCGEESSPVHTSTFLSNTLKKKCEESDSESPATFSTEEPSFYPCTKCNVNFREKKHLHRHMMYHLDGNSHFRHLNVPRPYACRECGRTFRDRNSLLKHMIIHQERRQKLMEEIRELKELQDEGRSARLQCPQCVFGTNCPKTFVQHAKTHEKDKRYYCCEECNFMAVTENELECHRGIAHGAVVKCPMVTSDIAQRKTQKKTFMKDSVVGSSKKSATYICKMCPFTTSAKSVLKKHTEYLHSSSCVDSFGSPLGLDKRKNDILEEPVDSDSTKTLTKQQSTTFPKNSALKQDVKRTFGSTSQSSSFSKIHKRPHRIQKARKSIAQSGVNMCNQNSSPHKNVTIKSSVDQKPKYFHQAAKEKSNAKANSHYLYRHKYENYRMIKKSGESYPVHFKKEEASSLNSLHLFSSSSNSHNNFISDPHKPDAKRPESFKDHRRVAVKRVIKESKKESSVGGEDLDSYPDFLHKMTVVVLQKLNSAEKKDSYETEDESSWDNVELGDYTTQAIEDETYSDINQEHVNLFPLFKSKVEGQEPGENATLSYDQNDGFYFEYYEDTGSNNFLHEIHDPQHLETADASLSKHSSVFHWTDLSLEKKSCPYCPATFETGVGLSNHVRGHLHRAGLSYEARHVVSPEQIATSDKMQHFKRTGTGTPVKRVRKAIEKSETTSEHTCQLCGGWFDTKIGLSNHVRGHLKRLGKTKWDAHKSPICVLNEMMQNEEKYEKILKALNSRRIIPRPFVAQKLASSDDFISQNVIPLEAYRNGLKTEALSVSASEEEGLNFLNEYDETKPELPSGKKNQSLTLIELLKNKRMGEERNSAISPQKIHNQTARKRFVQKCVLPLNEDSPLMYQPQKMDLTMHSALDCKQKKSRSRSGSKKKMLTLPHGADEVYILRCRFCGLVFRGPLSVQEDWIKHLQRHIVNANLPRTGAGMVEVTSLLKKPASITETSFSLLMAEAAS
UniProt Q9UKW4, sequence (Q9UKW4 whole entry, looked up): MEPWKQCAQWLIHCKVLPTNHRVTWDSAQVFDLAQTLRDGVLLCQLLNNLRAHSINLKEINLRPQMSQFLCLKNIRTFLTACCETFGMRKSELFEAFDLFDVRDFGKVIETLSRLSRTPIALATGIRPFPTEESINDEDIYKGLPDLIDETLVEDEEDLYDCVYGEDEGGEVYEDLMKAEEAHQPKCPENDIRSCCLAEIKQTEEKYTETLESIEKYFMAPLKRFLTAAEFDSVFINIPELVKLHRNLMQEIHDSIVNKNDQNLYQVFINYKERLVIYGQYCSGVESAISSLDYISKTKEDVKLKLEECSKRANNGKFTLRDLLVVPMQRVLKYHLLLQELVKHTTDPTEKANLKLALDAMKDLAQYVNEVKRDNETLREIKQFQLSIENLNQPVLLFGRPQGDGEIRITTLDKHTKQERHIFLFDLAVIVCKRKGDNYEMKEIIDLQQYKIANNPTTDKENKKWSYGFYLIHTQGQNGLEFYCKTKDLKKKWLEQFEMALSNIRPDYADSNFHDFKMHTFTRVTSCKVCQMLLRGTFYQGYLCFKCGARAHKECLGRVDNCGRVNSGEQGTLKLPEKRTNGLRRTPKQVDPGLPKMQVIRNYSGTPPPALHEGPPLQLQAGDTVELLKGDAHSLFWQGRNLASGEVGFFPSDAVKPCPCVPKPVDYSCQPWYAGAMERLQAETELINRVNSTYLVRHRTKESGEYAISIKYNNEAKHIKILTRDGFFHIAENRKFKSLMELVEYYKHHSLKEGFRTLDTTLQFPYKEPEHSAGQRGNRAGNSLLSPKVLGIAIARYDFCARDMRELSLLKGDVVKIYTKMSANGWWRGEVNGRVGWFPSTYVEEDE
UniProt Q9UL40, sequence (Q9UL40 whole entry, looked up): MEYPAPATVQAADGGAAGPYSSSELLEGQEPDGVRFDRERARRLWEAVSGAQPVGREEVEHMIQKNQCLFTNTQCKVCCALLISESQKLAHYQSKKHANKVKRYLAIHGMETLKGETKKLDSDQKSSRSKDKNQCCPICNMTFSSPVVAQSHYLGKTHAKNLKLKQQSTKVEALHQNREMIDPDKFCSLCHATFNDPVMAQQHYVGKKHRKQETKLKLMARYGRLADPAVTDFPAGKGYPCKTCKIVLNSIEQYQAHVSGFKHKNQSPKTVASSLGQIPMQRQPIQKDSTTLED
UniProt Q5MNZ9, sequence (Q5MNZ9 whole entry, looked up): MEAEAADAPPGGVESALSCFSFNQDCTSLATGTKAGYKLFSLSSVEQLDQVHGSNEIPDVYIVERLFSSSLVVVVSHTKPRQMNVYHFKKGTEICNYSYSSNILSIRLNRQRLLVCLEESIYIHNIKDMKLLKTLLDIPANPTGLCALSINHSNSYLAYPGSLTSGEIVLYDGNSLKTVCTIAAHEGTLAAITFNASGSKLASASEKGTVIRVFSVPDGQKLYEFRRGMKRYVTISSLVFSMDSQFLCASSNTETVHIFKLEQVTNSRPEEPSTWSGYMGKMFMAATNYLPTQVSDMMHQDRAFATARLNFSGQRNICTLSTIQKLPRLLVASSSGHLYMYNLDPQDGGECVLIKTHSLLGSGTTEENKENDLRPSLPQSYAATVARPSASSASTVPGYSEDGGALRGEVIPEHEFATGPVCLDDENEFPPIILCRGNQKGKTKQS
UniProt Q15776, sequence (Q15776 whole entry, looked up): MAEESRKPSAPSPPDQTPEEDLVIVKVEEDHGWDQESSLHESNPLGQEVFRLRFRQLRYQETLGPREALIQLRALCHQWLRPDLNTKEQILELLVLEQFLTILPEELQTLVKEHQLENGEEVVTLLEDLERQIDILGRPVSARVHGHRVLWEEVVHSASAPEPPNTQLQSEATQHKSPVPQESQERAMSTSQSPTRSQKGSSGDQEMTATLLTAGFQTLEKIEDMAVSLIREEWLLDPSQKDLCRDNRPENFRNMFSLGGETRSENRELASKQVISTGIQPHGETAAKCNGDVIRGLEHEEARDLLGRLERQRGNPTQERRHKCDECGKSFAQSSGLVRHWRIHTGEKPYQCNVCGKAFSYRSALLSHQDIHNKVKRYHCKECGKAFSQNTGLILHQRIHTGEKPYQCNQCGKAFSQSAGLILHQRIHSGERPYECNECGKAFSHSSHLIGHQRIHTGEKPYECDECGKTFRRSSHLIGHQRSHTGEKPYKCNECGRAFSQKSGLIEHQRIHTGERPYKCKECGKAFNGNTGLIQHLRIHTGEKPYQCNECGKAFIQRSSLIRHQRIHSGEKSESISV
UniProt Q9Y5A6, sequence (Q9Y5A6 whole entry, looked up): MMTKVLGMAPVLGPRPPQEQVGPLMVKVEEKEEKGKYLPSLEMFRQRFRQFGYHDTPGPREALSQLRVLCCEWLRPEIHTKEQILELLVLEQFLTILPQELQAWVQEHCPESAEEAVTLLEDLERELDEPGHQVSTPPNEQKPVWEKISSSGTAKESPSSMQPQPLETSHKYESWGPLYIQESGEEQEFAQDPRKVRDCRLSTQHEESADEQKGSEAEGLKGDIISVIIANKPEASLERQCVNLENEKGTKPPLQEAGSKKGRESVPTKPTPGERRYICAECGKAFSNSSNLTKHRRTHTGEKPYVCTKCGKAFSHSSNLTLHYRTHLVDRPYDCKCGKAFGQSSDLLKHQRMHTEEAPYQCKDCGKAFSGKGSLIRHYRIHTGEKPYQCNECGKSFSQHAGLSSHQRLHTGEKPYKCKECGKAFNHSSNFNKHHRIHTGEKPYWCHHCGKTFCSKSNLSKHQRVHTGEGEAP
UniProt Q7Z3J2, sequence (Q7Z3J2 whole entry, looked up): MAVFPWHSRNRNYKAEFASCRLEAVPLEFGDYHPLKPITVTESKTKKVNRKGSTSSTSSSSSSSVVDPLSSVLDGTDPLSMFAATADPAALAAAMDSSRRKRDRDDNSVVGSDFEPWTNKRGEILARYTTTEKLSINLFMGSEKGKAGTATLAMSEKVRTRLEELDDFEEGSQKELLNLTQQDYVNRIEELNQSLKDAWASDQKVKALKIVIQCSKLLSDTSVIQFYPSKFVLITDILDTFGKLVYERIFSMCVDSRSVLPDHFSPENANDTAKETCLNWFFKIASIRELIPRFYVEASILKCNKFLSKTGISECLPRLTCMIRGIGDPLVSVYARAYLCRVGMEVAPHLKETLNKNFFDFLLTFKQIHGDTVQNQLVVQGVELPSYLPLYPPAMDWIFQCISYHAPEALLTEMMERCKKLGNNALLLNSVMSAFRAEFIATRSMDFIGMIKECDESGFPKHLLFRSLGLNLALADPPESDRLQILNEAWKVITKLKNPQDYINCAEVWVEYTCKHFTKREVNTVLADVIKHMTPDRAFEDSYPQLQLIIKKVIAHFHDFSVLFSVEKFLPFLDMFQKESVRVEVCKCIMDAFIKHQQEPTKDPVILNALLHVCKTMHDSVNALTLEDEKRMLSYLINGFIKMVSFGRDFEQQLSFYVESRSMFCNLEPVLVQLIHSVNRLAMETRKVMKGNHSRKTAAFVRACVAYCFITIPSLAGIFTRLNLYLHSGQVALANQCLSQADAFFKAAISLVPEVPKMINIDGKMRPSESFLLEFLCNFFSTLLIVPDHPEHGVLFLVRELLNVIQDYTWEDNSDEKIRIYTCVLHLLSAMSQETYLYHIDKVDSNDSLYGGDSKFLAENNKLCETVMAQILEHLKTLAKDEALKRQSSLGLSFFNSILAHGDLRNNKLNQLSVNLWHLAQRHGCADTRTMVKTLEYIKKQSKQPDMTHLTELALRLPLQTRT

Target	log2 fold change (vemurafenib)	log2 fold change [1]	log2 fold change (barasertib)	log2 fold change [2]	log2 fold change (volasertib)	log2 fold change [3]	log2 fold change [4]	log2 fold change [5]	log2 fold change (saracatinib)	log2 fold change (sotrastaurin)
UQCRC2 (UniProt P22695)	-0.016	0.01	-0.018	0.026	0.01	-0.015	0.034	-0.003	0.002	-0.02
UNC13D (UniProt Q70J99)	0.039	0.027	0.024	-0.073	-0.083	0.012	0.026	-0.015	0.05	-0.022
VPS35L (UniProt Q7Z3J2)	0.016	0.002	0.001	-0.072	-0.047	-0.004	-0.02	-0.005	0.004	0.046
USP16 (UniProt Q9Y5T5)	0.038	0.005	0.016	-0.009	-0.011	0.01	0.039	-0.045	0.054	0.013
ZZEF1 (UniProt O43149)	-0.013	0.012	0.051	-0.015	-0.028	-0.006	-0.116	0.029	0.036	0.01
UTP3 (UniProt Q9NQZ2)	0.004	0.012	0.058	-0.009	-0.011	-0.047	0	-0.02	0.011	0.05
VAV3 isoform 4 (UniProt Q9UKW4)	0.059	-0.004	0.049	-0.001	-0.017	-0.291	-0.512	0.177	-0.15	0.001
WDR7 (UniProt Q9Y4E6)	-0.005	-0.035	-0.019	-0.041	-0.057	0.029	-0.007	0.047	-0.018	0.01
VTN (UniProt P04004)	0.029	0.058	0.043	0.063	-0.001	0.011	-0.615 (active)	0.289	0.075	-0.012
VARS (UniProt P26640)	0.028	0.007	0.036	-0.077	-0.082	0.04	-0.014	-0.039	-0.001	0.03
WEE1 (UniProt P30291)	0.029	0.056	0.015	-0.25	-0.032	-0.077	–	–	-0.016	-0.1
WIPI2 isoform 6 (UniProt Q9Y4P8)	–	–	0.04	–	–	–	-0.24	-0.016	–	–
ZNF146 (UniProt Q15072)	–	–	–	–	–	–	–	–	0.247	–
ZBTB40 (UniProt Q9NUA8)	0.06	-0.076	–	–	0.029	-0.014	-0.127	0.095	-0.017	-0.012
ULK3 isoform 4 (UniProt Q6PHR2)	0.022	-0.042	0.001	-0.196	-0.139	–	-0.634 (active)	-0.285	0.18	-0.077
XPOT (UniProt F5GYW6)	–	-0.204	–	–	-0.112	–	–	–	–	–
ZNF346 (UniProt Q9UL40)	–	0.007	0.013	0.029	-0.047	-0.018	0.017	-0.051	0.001	0.011
ZNF652 (UniProt Q9Y2D9)	–	–	–	–	–	–	–	–	–	-0.034

Target	log2 fold change (vemurafenib)	log2 fold change [1]	log2 fold change (barasertib)	log2 fold change [2]	log2 fold change (volasertib)	log2 fold change [3]	log2 fold change [4]	log2 fold change [5]	log2 fold change (saracatinib)	log2 fold change (sotrastaurin)
ZYG11A (UniProt Q6WRX3)	–	-0.15	0.286	–	-0.017	-0.035	-0.16	0.011	–	–
UNKL (UniProt E9PDK2)	-0.118	–	0.047	-0.075	–	–	–	–	0.002	-0.05
ZFYVE19 isoform 3 (UniProt Q96K21)	–	0.048	-0.037	–	-0.231	–	–	–	–	–
VHL (UniProt P40337)	0.027	–	-0.005	-0.065	–	-0.054	0.11	-0.086	0.019	-0.038
ZKSCAN8 (UniProt Q15776)	0.049	-0.173	–	-0.019	-0.17	-0.001	–	–	0.028	0.027
ZSWIM8 isoform 4 (UniProt A7E2V4)	-0.173	–	0.22	0.039	–	0.038	-0.094	-0.071	0.018	0.039
ZSCAN21 (UniProt Q9Y5A6)	–	–	–	-0.024	–	–	0.043	0.053	–	–
UNC13A (UniProt Q9UPW8)	–	–	–	–	–	–	-1.79 (active)	0.531	–	–
ZSCAN26 (UniProt Q16670)	–	–	–	–	–	–	–	–	–	-0.239
ZNF644 (UniProt Q9H582)	0.027	–	0.045	0.047	–	-0.136	-0.05	-0.023	-0.086	0.013
WSB1 (UniProt Q9Y6I7)	–	–	–	–	–	0.105	0.078	0.08	-0.159	–
WIPI1 (UniProt Q5MNZ9)	–	0.044	0.04	0.119	-0.014	-0.043	-0.079	0.022	0.025	-0.074
ZNF845 (UniProt Q96IR2)	0.085	-0.024	0.088	–	-0.044	0.135	-0.012	0.078	-0.019	-0.012
ZNF281 (UniProt Q9Y2X9)	–	–	–	–	–	0.011	–	–	-0.069	0.028
ZDHHC17 (UniProt Q8IUH5)	0.058	0.047	–	0.077	-0.071	0.166	-0.346	0.141	0.205	0.117
WAS (UniProt P42768)	–	–	0.046	0.043	–	–	0.007	0.019	-0.136	–
UTRN isoform 2 (UniProt P46939)	–	–	-0.019	-0.318	–	–	0.148	-0.003	–	–
WAC isoform 5 (UniProt Q9BTA9)	–	–	–	–	–	0.047	–	–	-0.078	–
